{"source": "the supplement of paper PMC12282887", "note": "± gives the standard deviation of the averaged measurements.", "data": [{"test_system": "E. coli BW25113 acrABp lux reporter", "assay": "promoter activity interaction Z-score (Lux/OD deviation from empty-vector control); higher = stronger promoter induction by the compound", "details": "0.13 µg/ml; genetic background: wild type", "in_short": "(§1)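 Reporter strains of E. coli BW25113 grew at 37°C in 40 µl LB Lennox in 384-well plates. Readings of OD600 and luminescence were taken every 30 min over 12 h, integrated over 0–8 h (wild type) or 1–9 h (deletion strains), and wells below 10% of the median growth value were excluded. Scores are Z-transformed residuals of growth-normalised luminescence from a fit against a control.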", "values": [{"smiles": "N=C(NCCCCCCNC(=N)NC(=N)Nc1ccc(Cl)cc1)NC(=N)Nc1ccc(Cl)cc1", "note": "[Chlorhexidine]", "promoter activity interaction Z-score": "0.229 ± 0.18"}, {"smiles": "CCN1CCN(C(=O)N[C@@H](C(=O)N[C@@H]2C(=O)N3[C@@H]2SC(C)(C)[C@@H]3C(=O)O)c2ccccc2)C(=O)C1=O", "note": "[Piperacillin]", "promoter activity interaction Z-score": "-0.124 ± 0.2"}, {"smiles": "CO[C@@]12[C@H](COC(N)=O)C3=C(C(=O)C(C)=C(N)C3=O)N1C[C@@H]1N[C@@H]12", "note": "[Mitomycin C]", "promoter activity interaction Z-score": "-0.161 ± 0.0059"}]}, {"test_system": "E. coli BW25113 acrABp lux reporter", "assay": "promoter activity interaction Z-score (Lux/OD deviation from empty-vector control); higher = stronger promoter induction by the compound", "details": "0.13 µg/ml; genetic background: ΔmarA", "in_short": "as §1", "values": [{"smiles": "N=C(NCCCCCCNC(=N)NC(=N)Nc1ccc(Cl)cc1)NC(=N)Nc1ccc(Cl)cc1", "note": "[Chlorhexidine]", "promoter activity interaction Z-score": "-0.312 ± 0.48"}, {"smiles": "CCN1CCN(C(=O)N[C@@H](C(=O)N[C@@H]2C(=O)N3[C@@H]2SC(C)(C)[C@@H]3C(=O)O)c2ccccc2)C(=O)C1=O", "note": "[Piperacillin]", "promoter activity interaction Z-score": "0.866 ± 1.5"}, {"smiles": "CO[C@@]12[C@H](COC(N)=O)C3=C(C(=O)C(C)=C(N)C3=O)N1C[C@@H]1N[C@@H]12", "note": "[Mitomycin C]", "promoter activity interaction Z-score": "1.65 ± 0.15"}]}, {"test_system": "E. coli BW25113 acrABp lux reporter", "assay": "promoter activity interaction Z-score (Lux/OD deviation from empty-vector control); higher = stronger promoter induction by the compound", "details": "0.13 µg/ml; genetic background: Δrob", "in_short": "as §1", "values": [{"smiles": "N=C(NCCCCCCNC(=N)NC(=N)Nc1ccc(Cl)cc1)NC(=N)Nc1ccc(Cl)cc1", "note": "[Chlorhexidine]", "promoter activity interaction Z-score": "-0.0734 ± 0.14"}, {"smiles": "CCN1CCN(C(=O)N[C@@H](C(=O)N[C@@H]2C(=O)N3[C@@H]2SC(C)(C)[C@@H]3C(=O)O)c2ccccc2)C(=O)C1=O", "note": "[Piperacillin]", "promoter activity interaction Z-score": "0.0632 ± 0.21"}, {"smiles": "CO[C@@]12[C@H](COC(N)=O)C3=C(C(=O)C(C)=C(N)C3=O)N1C[C@@H]1N[C@@H]12", "note": "[Mitomycin C]", "promoter activity interaction Z-score": "0.0466 ± 0.51"}]}, {"test_system": "E. coli BW25113 acrABp lux reporter", "assay": "promoter activity interaction Z-score (Lux/OD deviation from empty-vector control); higher = stronger promoter induction by the compound", "details": "0.13 µg/ml; genetic background: ΔsoxS", "in_short": "as §1", "values": [{"smiles": "N=C(NCCCCCCNC(=N)NC(=N)Nc1ccc(Cl)cc1)NC(=N)Nc1ccc(Cl)cc1", "note": "[Chlorhexidine]", "promoter activity interaction Z-score": "0.339 ± 0.46"}, {"smiles": "CCN1CCN(C(=O)N[C@@H](C(=O)N[C@@H]2C(=O)N3[C@@H]2SC(C)(C)[C@@H]3C(=O)O)c2ccccc2)C(=O)C1=O", "note": "[Piperacillin]", "promoter activity interaction Z-score": "-0.295 ± 0.39"}, {"smiles": "CO[C@@]12[C@H](COC(N)=O)C3=C(C(=O)C(C)=C(N)C3=O)N1C[C@@H]1N[C@@H]12", "note": "[Mitomycin C]", "promoter activity interaction Z-score": "0.106 ± 0.043"}]}, {"test_system": "E. coli BW25113 acrABp lux reporter", "assay": "promoter activity interaction Z-score (Lux/OD deviation from empty-vector control); higher = stronger promoter induction by the compound", "details": "0.25 µg/ml; genetic background: wild type", "in_short": "as §1", "values": [{"smiles": "C/C(=C\\C(=O)OCCCCCCCCC(=O)O)C[C@@H]1OC[C@H](C[C@@H]2O[C@H]2[C@@H](C)[C@H](C)O)[C@@H](O)[C@H]1O", "note": "[Pseudomonic acid]", "promoter activity interaction Z-score": "-0.112 ± 0.0017"}, {"smiles": "N=C(NCCCCCCNC(=N)NC(=N)Nc1ccc(Cl)cc1)NC(=N)Nc1ccc(Cl)cc1", "note": "[Chlorhexidine]", "promoter activity interaction Z-score": "0.27 ± 0.26"}, {"smiles": "CO[C@@]12[C@H](COC(N)=O)C3=C(C(=O)C(C)=C(N)C3=O)N1C[C@@H]1N[C@@H]12", "note": "[Mitomycin C]", "promoter activity interaction Z-score": "0.269 ± 0.076"}]}, {"test_system": "E. coli BW25113 acrABp lux reporter", "assay": "promoter activity interaction Z-score (Lux/OD deviation from empty-vector control); higher = stronger promoter induction by the compound", "details": "0.25 µg/ml; genetic background: ΔmarA", "in_short": "as §1", "values": [{"smiles": "C/C(=C\\C(=O)OCCCCCCCCC(=O)O)C[C@@H]1OC[C@H](C[C@@H]2O[C@H]2[C@@H](C)[C@H](C)O)[C@@H](O)[C@H]1O", "note": "[Pseudomonic acid]", "promoter activity interaction Z-score": "0.206 ± 0.33"}, {"smiles": "N=C(NCCCCCCNC(=N)NC(=N)Nc1ccc(Cl)cc1)NC(=N)Nc1ccc(Cl)cc1", "note": "[Chlorhexidine]", "promoter activity interaction Z-score": "-0.147 ± 0.57"}, {"smiles": "CO[C@@]12[C@H](COC(N)=O)C3=C(C(=O)C(C)=C(N)C3=O)N1C[C@@H]1N[C@@H]12", "note": "[Mitomycin C]", "promoter activity interaction Z-score": "0.437 ± 0.76"}]}, {"test_system": "E. coli BW25113 acrABp lux reporter", "assay": "promoter activity interaction Z-score (Lux/OD deviation from empty-vector control); higher = stronger promoter induction by the compound", "details": "0.25 µg/ml; genetic background: Δrob", "in_short": "as §1", "values": [{"smiles": "C/C(=C\\C(=O)OCCCCCCCCC(=O)O)C[C@@H]1OC[C@H](C[C@@H]2O[C@H]2[C@@H](C)[C@H](C)O)[C@@H](O)[C@H]1O", "note": "[Pseudomonic acid]", "promoter activity interaction Z-score": "0.0305 ± 0.27"}, {"smiles": "N=C(NCCCCCCNC(=N)NC(=N)Nc1ccc(Cl)cc1)NC(=N)Nc1ccc(Cl)cc1", "note": "[Chlorhexidine]", "promoter activity interaction Z-score": "0.135 ± 0.15"}, {"smiles": "CO[C@@]12[C@H](COC(N)=O)C3=C(C(=O)C(C)=C(N)C3=O)N1C[C@@H]1N[C@@H]12", "note": "[Mitomycin C]", "promoter activity interaction Z-score": "-0.105 ± 0.42"}]}, {"test_system": "E. coli BW25113 acrABp lux reporter", "assay": "promoter activity interaction Z-score (Lux/OD deviation from empty-vector control); higher = stronger promoter induction by the compound", "details": "0.25 µg/ml; genetic background: ΔsoxS", "in_short": "as §1", "values": [{"smiles": "C/C(=C\\C(=O)OCCCCCCCCC(=O)O)C[C@@H]1OC[C@H](C[C@@H]2O[C@H]2[C@@H](C)[C@H](C)O)[C@@H](O)[C@H]1O", "note": "[Pseudomonic acid]", "promoter activity interaction Z-score": "-0.332 ± 0.5"}, {"smiles": "N=C(NCCCCCCNC(=N)NC(=N)Nc1ccc(Cl)cc1)NC(=N)Nc1ccc(Cl)cc1", "note": "[Chlorhexidine]", "promoter activity interaction Z-score": "0.108 ± 0.19"}, {"smiles": "CO[C@@]12[C@H](COC(N)=O)C3=C(C(=O)C(C)=C(N)C3=O)N1C[C@@H]1N[C@@H]12", "note": "[Mitomycin C]", "promoter activity interaction Z-score": "-0.0948 ± 0.4"}]}, {"test_system": "E. coli BW25113 micFp lux reporter", "assay": "promoter activity interaction Z-score (Lux/OD deviation from empty-vector control); higher = stronger promoter induction by the compound", "details": "0.13 µg/ml; genetic background: wild type", "in_short": "as §1", "values": [{"smiles": "N=C(NCCCCCCNC(=N)NC(=N)Nc1ccc(Cl)cc1)NC(=N)Nc1ccc(Cl)cc1", "note": "[Chlorhexidine]", "promoter activity interaction Z-score": "-0.207 ± 0.061"}, {"smiles": "CCN1CCN(C(=O)N[C@@H](C(=O)N[C@@H]2C(=O)N3[C@@H]2SC(C)(C)[C@@H]3C(=O)O)c2ccccc2)C(=O)C1=O", "note": "[Piperacillin]", "promoter activity interaction Z-score": "-0.112 ± 0.27"}, {"smiles": "CO[C@@]12[C@H](COC(N)=O)C3=C(C(=O)C(C)=C(N)C3=O)N1C[C@@H]1N[C@@H]12", "note": "[Mitomycin C]", "promoter activity interaction Z-score": "-0.0611 ± 0.13"}]}, {"test_system": "E. coli BW25113 micFp lux reporter", "assay": "promoter activity interaction Z-score (Lux/OD deviation from empty-vector control); higher = stronger promoter induction by the compound", "details": "0.13 µg/ml; genetic background: ΔmarA", "in_short": "as §1", "values": [{"smiles": "N=C(NCCCCCCNC(=N)NC(=N)Nc1ccc(Cl)cc1)NC(=N)Nc1ccc(Cl)cc1", "note": "[Chlorhexidine]", "promoter activity interaction Z-score": "-0.0564 ± 0.12"}, {"smiles": "CCN1CCN(C(=O)N[C@@H](C(=O)N[C@@H]2C(=O)N3[C@@H]2SC(C)(C)[C@@H]3C(=O)O)c2ccccc2)C(=O)C1=O", "note": "[Piperacillin]", "promoter activity interaction Z-score": "-0.0842 ± 0.077"}, {"smiles": "CO[C@@]12[C@H](COC(N)=O)C3=C(C(=O)C(C)=C(N)C3=O)N1C[C@@H]1N[C@@H]12", "note": "[Mitomycin C]", "promoter activity interaction Z-score": "0.273 ± 0.08"}]}]}
